Assays:
[1] = molecular target: Tyrosine-protein kinase CSK (Homo sapiens) (UniProt P41240); settings: at 1 µM;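 note: each value is an averaged inhibition reading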
[2] = molecular target: T1, Discoidin domain-containing receptor 2 (Homo sapiens) (UniProt Q16832); settings: at 0.1 µM
T1 sequence (whole entry): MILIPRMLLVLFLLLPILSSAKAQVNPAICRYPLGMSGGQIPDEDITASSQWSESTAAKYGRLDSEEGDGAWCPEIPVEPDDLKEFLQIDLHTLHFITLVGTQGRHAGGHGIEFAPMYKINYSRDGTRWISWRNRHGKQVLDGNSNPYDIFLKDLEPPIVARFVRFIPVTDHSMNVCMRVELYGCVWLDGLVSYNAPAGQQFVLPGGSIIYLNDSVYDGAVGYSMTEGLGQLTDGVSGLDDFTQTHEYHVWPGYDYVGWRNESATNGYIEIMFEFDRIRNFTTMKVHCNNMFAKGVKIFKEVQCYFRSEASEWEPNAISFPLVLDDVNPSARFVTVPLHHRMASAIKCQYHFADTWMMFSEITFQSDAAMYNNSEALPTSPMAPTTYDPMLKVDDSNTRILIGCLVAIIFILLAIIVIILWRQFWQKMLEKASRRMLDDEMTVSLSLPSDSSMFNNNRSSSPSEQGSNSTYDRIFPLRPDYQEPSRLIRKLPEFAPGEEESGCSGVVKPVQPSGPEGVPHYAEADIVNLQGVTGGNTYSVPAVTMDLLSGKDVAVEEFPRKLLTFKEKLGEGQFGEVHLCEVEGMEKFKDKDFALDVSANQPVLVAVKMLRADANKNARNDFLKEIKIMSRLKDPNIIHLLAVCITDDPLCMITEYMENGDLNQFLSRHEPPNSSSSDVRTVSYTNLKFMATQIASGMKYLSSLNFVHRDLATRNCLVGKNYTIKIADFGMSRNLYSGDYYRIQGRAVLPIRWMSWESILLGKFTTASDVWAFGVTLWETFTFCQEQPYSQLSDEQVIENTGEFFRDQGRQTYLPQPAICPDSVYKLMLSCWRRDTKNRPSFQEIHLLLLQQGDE

[3] = molecular target: T1, Discoidin domain-containing receptor 2 (Homo sapiens); settings: at 1 µM
[4] = molecular target: Epidermal growth factor receptor (Homo sapiens) (UniProt P00533); settings: at 0.1 µM
[5] = molecular target: Epidermal growth factor receptor (Homo sapiens) (UniProt P00533); settings: at 1 µM
[6] = system: Epidermal growth factor receptor (Homo sapiens), P00533 [L858R]; settings: at 0.1 µM
[7] = system: Epidermal growth factor receptor (Homo sapiens), P00533 [L858R]; settings: at 1 µM
[8] = system: Epidermal growth factor receptor (Homo sapiens), P00533 [L861Q]; settings: at 0.1 µM
[9] = system: Epidermal growth factor receptor (Homo sapiens), P00533 [L861Q]; settings: at 1 µM
[10] = system: Epidermal growth factor receptor (Homo sapiens), P00533 [T790M]; settings: at 0.1 µM
[11] = system: Epidermal growth factor receptor (Homo sapiens), P00533 [T790M]; settings: at 1 µM
[12] = system: Epidermal growth factor receptor (Homo sapiens), P00533 [L858R,T790M]; settings: at 0.1 µM
[13] = system: Epidermal growth factor receptor (Homo sapiens), P00533 [L858R,T790M]; settings: at 1 µM
[14] = molecular target: Ephrin type-A receptor 2 (Homo sapiens) (UniProt P29317); settings: at 0.1 µM
[15] = molecular target: Ephrin type-A receptor 2 (Homo sapiens) (UniProt P29317); settings: at 1 µM
[16] = molecular target: T2, Ephrin type-A receptor 3 (Homo sapiens) (UniProt P29320); settings: at 0.1 µM
T2 sequence (whole entry): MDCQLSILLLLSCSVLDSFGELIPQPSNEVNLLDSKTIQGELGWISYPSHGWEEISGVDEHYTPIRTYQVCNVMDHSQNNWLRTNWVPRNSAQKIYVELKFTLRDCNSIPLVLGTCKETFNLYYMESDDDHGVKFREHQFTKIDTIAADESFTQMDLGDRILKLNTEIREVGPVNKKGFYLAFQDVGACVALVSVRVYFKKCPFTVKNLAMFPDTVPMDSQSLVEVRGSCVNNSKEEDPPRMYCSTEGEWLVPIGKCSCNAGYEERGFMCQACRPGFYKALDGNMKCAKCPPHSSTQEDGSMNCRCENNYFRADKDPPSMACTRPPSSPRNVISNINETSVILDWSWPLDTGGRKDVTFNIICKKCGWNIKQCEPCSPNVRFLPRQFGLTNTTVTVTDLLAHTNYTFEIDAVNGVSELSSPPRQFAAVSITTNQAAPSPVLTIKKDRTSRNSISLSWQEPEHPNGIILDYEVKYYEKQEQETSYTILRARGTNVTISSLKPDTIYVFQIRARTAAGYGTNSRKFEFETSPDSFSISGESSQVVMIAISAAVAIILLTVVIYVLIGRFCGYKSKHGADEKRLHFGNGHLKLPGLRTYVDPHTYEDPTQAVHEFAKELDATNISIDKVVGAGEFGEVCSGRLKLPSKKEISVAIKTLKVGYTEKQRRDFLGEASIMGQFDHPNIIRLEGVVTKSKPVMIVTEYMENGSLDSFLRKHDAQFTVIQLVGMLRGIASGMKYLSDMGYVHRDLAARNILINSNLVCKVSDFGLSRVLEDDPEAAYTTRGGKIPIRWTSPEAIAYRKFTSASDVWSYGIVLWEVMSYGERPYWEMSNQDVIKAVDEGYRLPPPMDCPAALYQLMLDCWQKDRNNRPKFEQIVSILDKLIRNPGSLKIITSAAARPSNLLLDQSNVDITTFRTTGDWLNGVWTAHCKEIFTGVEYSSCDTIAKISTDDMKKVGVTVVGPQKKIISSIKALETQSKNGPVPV

[17] = molecular target: T2, Ephrin type-A receptor 3 (Homo sapiens); settings: at 1 µM
[18] = molecular target: Ephrin type-A receptor 4 (Homo sapiens) (UniProt P54764); settings: at 0.1 µM
[19] = molecular target: Ephrin type-A receptor 4 (Homo sapiens) (UniProt P54764); settings: at 1 µM
[20] = molecular target: T3, Ephrin type-B receptor 2 (Homo sapiens) (UniProt P29323); settings: at 0.1 µM;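 note: reported as mean inhibition of EPHB2, from the GSK PKIS dataset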
T3 sequence (whole entry): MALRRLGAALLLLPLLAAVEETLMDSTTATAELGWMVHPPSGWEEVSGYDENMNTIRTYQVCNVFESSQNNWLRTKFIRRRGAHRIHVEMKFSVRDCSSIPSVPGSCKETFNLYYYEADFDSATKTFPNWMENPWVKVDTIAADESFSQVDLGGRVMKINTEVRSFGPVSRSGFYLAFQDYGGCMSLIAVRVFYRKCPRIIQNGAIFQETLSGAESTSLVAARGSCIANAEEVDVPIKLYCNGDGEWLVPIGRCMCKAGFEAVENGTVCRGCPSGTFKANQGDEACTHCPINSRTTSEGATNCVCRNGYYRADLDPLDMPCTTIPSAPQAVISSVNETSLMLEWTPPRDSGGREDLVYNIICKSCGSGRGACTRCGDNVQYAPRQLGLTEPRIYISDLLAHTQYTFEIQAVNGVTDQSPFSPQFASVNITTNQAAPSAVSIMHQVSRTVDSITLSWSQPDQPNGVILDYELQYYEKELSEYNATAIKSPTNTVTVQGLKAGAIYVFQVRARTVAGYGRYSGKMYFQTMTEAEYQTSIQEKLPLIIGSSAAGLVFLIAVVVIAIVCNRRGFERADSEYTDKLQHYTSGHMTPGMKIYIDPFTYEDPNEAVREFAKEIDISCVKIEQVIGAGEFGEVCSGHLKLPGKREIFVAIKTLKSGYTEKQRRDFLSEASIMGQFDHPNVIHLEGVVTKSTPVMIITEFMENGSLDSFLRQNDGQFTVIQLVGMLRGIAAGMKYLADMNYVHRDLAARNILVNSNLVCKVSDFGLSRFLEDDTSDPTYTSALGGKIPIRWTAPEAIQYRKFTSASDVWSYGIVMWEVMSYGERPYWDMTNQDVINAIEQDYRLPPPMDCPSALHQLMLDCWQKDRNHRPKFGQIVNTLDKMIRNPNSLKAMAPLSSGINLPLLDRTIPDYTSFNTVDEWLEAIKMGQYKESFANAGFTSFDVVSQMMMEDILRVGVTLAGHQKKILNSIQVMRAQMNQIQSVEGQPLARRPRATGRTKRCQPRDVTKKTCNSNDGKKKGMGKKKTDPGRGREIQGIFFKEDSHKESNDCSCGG

Epidermal growth factor receptor (Homo sapiens), P00533 [L861Q], sequence (P00533 whole entry L861Q): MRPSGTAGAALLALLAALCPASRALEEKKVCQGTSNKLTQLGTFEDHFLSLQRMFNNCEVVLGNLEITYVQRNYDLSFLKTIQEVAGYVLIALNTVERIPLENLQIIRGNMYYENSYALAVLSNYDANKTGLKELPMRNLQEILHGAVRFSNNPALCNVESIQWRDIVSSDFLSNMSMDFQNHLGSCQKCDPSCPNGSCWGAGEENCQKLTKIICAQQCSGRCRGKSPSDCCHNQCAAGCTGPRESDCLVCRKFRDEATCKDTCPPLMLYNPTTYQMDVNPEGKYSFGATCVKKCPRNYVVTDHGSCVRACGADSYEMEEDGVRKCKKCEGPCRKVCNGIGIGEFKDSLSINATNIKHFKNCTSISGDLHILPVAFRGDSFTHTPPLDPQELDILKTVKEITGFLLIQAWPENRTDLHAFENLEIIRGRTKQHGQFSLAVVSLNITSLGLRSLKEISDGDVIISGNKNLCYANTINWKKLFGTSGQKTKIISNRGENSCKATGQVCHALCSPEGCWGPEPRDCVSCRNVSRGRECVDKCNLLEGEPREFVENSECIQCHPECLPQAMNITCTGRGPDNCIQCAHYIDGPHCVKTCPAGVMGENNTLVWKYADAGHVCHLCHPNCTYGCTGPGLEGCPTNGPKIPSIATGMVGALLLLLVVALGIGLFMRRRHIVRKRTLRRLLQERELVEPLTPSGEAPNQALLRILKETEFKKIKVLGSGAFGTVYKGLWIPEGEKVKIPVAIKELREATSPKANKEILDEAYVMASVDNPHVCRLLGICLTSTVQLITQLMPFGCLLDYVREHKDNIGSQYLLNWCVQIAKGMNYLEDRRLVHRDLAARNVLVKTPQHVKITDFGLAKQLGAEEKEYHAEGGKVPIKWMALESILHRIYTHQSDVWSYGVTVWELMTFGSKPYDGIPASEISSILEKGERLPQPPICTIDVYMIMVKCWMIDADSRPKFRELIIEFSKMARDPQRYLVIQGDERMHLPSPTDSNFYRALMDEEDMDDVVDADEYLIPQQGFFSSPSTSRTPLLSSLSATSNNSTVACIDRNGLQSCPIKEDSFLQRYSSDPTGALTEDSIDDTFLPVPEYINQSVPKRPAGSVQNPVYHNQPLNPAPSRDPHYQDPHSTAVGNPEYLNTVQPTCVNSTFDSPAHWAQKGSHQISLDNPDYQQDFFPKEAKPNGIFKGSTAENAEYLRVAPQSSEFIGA
Epidermal growth factor receptor (Homo sapiens), P00533 [L858R,T790M], sequence (P00533 whole entry T790M/L858R, looked up): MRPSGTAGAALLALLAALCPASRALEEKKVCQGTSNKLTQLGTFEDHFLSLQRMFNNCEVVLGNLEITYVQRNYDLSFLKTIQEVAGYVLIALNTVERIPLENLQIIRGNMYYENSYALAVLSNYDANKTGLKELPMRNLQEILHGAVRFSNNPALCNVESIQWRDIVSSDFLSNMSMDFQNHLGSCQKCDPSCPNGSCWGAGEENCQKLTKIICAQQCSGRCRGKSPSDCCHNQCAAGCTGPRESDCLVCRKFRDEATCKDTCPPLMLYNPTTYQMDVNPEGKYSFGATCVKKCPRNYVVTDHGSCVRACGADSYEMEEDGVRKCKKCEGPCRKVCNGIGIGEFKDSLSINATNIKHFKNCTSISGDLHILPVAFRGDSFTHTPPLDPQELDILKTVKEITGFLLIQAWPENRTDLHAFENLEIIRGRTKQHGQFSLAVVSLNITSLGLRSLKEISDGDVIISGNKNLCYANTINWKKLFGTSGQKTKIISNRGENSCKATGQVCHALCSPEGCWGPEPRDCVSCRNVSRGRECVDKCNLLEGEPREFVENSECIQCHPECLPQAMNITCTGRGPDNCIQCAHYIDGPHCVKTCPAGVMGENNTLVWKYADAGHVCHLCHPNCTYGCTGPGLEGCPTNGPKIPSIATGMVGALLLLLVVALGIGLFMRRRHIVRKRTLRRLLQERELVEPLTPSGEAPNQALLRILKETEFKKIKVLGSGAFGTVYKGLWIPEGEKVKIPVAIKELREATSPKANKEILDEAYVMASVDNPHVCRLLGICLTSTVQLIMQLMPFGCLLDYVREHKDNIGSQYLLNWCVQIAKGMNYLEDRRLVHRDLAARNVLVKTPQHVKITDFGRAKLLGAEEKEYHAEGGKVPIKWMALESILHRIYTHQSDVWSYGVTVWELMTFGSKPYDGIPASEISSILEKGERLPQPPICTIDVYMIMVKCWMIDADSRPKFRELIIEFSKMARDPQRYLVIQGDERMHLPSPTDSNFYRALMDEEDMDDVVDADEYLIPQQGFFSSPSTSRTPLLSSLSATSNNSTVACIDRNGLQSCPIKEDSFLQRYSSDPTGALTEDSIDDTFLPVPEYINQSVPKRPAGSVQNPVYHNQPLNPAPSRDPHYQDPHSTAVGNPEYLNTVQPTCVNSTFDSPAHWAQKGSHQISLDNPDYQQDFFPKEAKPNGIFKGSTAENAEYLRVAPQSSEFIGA
Ephrin type-A receptor 4 (Homo sapiens), sequence (P54764 whole entry): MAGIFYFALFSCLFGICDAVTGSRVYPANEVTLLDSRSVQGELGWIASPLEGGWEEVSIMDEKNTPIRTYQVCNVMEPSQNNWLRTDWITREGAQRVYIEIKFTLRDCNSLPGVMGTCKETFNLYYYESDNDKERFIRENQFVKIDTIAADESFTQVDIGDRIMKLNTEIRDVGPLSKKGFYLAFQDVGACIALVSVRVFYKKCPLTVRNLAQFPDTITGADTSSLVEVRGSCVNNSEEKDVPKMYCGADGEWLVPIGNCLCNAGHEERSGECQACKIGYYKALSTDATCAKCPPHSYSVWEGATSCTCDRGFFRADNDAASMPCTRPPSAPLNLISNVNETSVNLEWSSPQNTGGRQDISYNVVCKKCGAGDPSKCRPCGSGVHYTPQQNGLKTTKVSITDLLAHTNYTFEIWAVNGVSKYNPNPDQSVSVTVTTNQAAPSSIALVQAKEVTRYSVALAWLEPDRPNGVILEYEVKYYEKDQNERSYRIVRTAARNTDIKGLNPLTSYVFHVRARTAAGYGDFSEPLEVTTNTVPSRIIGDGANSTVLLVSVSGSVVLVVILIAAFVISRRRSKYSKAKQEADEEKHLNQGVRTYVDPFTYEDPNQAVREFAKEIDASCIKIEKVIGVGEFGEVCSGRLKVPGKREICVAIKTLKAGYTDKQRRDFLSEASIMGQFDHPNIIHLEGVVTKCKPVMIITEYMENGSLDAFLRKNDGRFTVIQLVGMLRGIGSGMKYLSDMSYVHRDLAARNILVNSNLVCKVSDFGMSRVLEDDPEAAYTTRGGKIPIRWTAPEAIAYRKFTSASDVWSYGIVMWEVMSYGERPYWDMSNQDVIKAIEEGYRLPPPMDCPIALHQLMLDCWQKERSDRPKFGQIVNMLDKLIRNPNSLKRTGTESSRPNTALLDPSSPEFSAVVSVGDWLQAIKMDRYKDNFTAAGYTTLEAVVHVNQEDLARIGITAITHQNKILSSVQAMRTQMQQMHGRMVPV
Tyrosine-protein kinase CSK (Homo sapiens), sequence (P41240 2-450 limits assumed): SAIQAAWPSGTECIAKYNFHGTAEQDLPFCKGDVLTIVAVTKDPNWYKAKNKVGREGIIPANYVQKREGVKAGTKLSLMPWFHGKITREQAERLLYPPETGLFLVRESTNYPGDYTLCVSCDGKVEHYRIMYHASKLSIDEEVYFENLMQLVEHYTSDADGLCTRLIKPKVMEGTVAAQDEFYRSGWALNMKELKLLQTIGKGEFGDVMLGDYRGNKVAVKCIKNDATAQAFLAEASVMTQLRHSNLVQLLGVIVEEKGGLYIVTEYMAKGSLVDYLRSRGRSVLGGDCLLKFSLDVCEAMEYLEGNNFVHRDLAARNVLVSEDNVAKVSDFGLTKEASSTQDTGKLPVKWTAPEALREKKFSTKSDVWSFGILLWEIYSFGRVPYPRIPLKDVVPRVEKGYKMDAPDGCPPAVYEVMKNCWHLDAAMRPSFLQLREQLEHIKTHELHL
Epidermal growth factor receptor (Homo sapiens), P00533 [L858R], sequence (P00533 whole entry L858R): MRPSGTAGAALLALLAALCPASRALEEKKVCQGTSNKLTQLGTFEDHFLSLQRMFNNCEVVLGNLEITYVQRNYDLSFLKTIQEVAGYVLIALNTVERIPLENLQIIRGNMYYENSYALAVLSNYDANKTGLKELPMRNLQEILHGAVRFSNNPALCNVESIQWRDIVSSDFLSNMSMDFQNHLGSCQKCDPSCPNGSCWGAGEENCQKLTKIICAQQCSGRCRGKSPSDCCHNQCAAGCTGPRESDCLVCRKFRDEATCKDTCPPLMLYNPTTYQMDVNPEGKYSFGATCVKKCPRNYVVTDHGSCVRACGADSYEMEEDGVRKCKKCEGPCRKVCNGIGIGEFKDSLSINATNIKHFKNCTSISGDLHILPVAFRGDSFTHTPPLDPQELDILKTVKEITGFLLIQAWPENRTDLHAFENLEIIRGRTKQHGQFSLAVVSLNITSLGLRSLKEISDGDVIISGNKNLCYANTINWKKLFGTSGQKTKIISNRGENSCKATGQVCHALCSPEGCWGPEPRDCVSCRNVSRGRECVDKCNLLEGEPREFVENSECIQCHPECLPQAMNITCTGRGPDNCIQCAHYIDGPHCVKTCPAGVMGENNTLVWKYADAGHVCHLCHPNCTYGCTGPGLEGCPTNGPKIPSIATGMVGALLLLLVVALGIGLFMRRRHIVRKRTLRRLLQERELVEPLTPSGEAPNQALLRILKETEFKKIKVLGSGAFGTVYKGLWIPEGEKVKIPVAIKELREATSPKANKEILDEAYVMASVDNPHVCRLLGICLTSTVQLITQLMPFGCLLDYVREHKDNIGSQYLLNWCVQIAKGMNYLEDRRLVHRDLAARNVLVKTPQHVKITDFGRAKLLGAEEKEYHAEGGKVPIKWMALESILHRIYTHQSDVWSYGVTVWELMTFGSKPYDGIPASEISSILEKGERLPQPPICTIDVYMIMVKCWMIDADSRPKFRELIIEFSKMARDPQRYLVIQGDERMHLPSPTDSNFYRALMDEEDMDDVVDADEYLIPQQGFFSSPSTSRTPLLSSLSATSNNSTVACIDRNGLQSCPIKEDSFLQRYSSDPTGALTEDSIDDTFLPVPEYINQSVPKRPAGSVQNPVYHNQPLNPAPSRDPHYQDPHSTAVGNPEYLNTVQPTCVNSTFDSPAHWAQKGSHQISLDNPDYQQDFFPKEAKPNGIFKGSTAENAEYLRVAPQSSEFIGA

Compound	inhibition [1]	inhibition [2]	inhibition [3]	inhibition [4]	inhibition [5]	inhibition [6]	inhibition [7]	inhibition [8]	inhibition [9]	inhibition [10]	inhibition [11]	inhibition [12]	inhibition [13]	inhibition [14]	inhibition [15]	inhibition [16]	inhibition [17]	inhibition [18]	inhibition [19]	inhibition [20]
CC1=C(C(=O)Nc2ccc3[nH]ncc3c2)C(c2ccc(Cl)c(Cl)c2)CC(=O)N1 (stereo not given)	4.23%	3.12%	3.67%	6.77%	8.22%	1.45%	5.4%	1.95%	0.96%	0.19%	0.85%	2.39%	12.1%	-0.63%	0.57%	3.06%	2.8%	6.53%	4.28%	7.7%
NC(=O)c1cccc(Nc2nccc(Nc3cccc4[nH]ncc34)n2)c1	26.5%	19.9%	77.6%	2.96%	24.1%	13.4%	70.1%	3.36%	27.8%	-1.89%	-2.41%	-5.66%	8.31%	7.85%	53.6%	40.2%	72.9%	31%	81.1%	30.4%
Fc1cccc(COc2ccc(Nc3ncnc4cc(-c5ccc[nH]5)sc34)cc2Cl)c1	1.12%	0.15%	-1%	66.2%	77.3%	32.5%	82.9%	37.8%	71.8%	0.21%	2.62%	-2.38%	0.3%	-6.71%	-6.16%	-1.97%	-0.94%	5.45%	6.22%	1.52%
CNC(=O)c1cncc(/C=C/c2c(Cl)cccc2Cl)c1	10.6%	3.42%	21.2%	-0.54%	0.79%	0.61%	14.2%	2.27%	4.01%	1.23%	0.83%	0.18%	3.2%	0.35%	17.3%	-0.5%	5.3%	7.99%	43.6%	10.3%
Cc1ccc(NC(=O)c2ccnc(N3CCCC3)c2)cc1-c1ccc(C(=O)NCC2CC2)cc1	-0.29%	3.77%	22.6%	-4.33%	-3.35%	-1.08%	-0.58%	2.11%	-3.41%	1.68%	0.9%	-0.13%	2.67%	-2.27%	-2.02%	-0.85%	-0.25%	7.04%	5.58%	4.55%
CS(=O)(=O)CCNCc1ccc(-c2ccc3ncnc(Nc4ccc(OCc5ccccc5)c(Cl)c4)c3c2)o1	5.6%	3.48%	9.08%	82.5%	85.6%	61.7%	93.6%	52.9%	87.6%	2.68%	17.8%	-1.01%	2.45%	-2.92%	-2.31%	-2.51%	1.66%	1.26%	9.95%	5.36%
CN1CCC(C(=O)Nc2n[nH]c3nnc(-c4ccccc4)cc23)CC1	6.5%	0.55%	1%	10.2%	7.57%	1.7%	3.79%	2.96%	6.37%	1.89%	4.1%	-2.57%	4.67%	1.84%	2.09%	4.03%	2.66%	8.03%	8.45%	4.92%
CS(=O)(=O)CCN(CC#N)Cc1ccc(-c2ccc3ncnc(Nc4ccc(OCc5cccc(F)c5)c(Cl)c4)c3c2)o1	4.77%	0.7%	0.75%	69.4%	77.2%	36.5%	83.6%	41.5%	76.2%	1.04%	5.17%	-1.28%	0.73%	-5.85%	-5.32%	-2.74%	-2.11%	1.75%	5.59%	6.06%
CC1=C(C(=O)Nc2ccc3[nH]ncc3c2)C(c2ccc(F)cc2)NC(=O)N1 (stereo not given)	1.35%	0.44%	0.08%	-0.6%	1.27%	3.85%	4.77%	2.31%	1.33%	0.71%	0.87%	-2.35%	-1.39%	-2.91%	-2.18%	2.51%	2.14%	4.19%	4.52%	2.76%
O=C1NC(=O)C(c2ccc(Cl)cc2)=C1Nc1ccc(Cl)c(C(=O)O)c1	-4.62%	0.03%	2.46%	1.07%	6.73%	-2.2%	6.41%	0.32%	1.03%	-0.88%	-1.21%	-0.4%	-1.38%	-2%	-1.26%	-3.17%	-3.69%	-6.1%	-6.97%	-0.68%
CCn1c(-c2nonc2N)nc2ccncc21	-5.08%	0.25%	0.08%	0.86%	2.64%	-3.87%	-4.06%	0.79%	-0.98%	-0.65%	0.29%	-1.07%	-0.45%	1.93%	1.77%	0.73%	-0.12%	5.04%	-7.03%	-0.84%
c1cnn2ncc(-c3ccnc(Nc4ccc5c(c4)OCCO5)n3)c2c1	14.9%	2.85%	2.07%	1.88%	4.28%	3.09%	11%	3.71%	5.7%	2.81%	2.42%	2.19%	7.05%	2.91%	5.71%	7.54%	5.48%	12%	28.2%	12.1%
COc1ccc2cc(-c3c(-c4ccncc4)nc(-c4ccc([S+](C)[O-])cc4)n3C)ccc2c1 (stereo not given)	-2.89%	1.35%	3.95%	6.79%	3.4%	2.1%	0.76%	1.88%	1.02%	-0.14%	-0.54%	1.75%	0.88%	1.69%	1.61%	3.89%	5.2%	-2.82%	8.03%	3.58%

— ChEMBL document CHEMBL1961873, “Compounds: GSK PKIS; Assays: Nanosyn kinase panel” (2012)
